Experimental data reported in PubChem BioAssay (NCATS).
Inconclusive results are not listed. Entries that show only a call come without a potency. Calls of active or inactive are those of the source. The call rests on the fitted dose curve; in most records, active means well fitted inhibition curve with a large enough effect; inconclusive means small, poorly fitted or top-dose-only effect; inactive means no such curve, though single readings can be large or run the other way.

Columns and labels:
[1] = biological target: Retinaldehyde dehydrogenase 3 (Homo sapiens) (UniProt P47895); experiment: qHTS for Inhibitors of the Aldehyde Dehydrogenase Family (ALDH1A3) Primary screen (AID 2061315); conditions: ALDH inhibition qHTS; series mostly up to 56 µM
[2] = biological target: Retinal dehydrogenase 2 (Homo sapiens) (UniProt O94788); experiment: qHTS for Inhibitors of the Aldehyde Dehydrogenase Family (ALDH1A2) Confirmation screens (AID 2061314); conditions: ALDH1A2 enzyme inhibition qHTS confirmation; series mostly up to 45.9 µM; further: nearly all actives have a fitted effect of over 65% in size; further: potency means the concentration at half of the fitted maximal effect
[3] = biological target: Aldehyde dehydrogenase 1A1 (Homo sapiens) (UniProt P00352); experiment: qHTS for Inhibitors of the Aldehyde Dehydrogenase Family (ALDH1A1) Confirmatory screens (AID 2061316); conditions: ALDH inhibition qHTS; series mostly up to 47.3 µM; further: potency means the concentration at half of the fitted maximal effect; nearly all actives have a fitted effect of over 65% in size

SMILES | Potency [1] | Potency [2] | Potency [3]
Cc1ccc2nc3sc(C(=O)Nc4ccc(F)cc4)cc3cc2c1 | inactive |  | 
Cn1nnnc1Sc1ncnc2scc(I)c12 | inactive | inactive | 25.2 µM (active)
CC(=O)Nc1sc2c(c1-c1nc3ccccc3s1)CCN(C1COC1)C2 | inactive | 14.2 µM (active) | 4 µM (active)
